# LASV entry inh: blocks Lassa virus binding to or entry into cells | Lassa virus pseudotype entry inhibition, cell reporter | Potency, µM (highest dose often 37.9 µM), usual class: inhibitors | hit rate 1.2% among 300,000; calls by dose curve; tested in HEK293 cells; note: nearly all actives have a fitted effect of over 50% in size
# Pf growth 48h: inhibits P. falciparum growth in the first generation, 48 h; P. falciparum luciferase growth in erythrocytes, 48 h; Potency, µM (highest dose often 28.7 µM), most hits filed as inhibitors; hit rate 5.9% among 310,000
#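 In quantitative HTS format, infected erythrocytes bearing luciferase-reporter parasites were treated for a single generation at 37 C. Luminescence after adding detection reagent served as the growth measure.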
# Pf growth 96h: P. falciparum growth inhibition at 96 hours. Potency, µM (titrated, usually from 28.7 µM), actives largely listed as inhibitors. hit rate 6.9% among 320,000. AID 504834. P. falciparum luciferase reporter growth, 96 h
#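 Cell-based qHTS: luciferase-tagged P. falciparum in erythrocytes (2% hematocrit, 0.05% parasitemia final) incubated with compounds for 96 hours, 37 C, 5% CO2; luciferase detection reagent then added and luminescence measured.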
# CHX counter: counter-screen hit for Shiga toxin inhibitors, cycloheximide; cell reporter, cycloheximide protein synthesis inhibition counterscreen; max response, %; hit rate 12% among 300,000; AID 2314; in the data active = max response mostly above about 13%, no sharp cut-off; inactive = mostly below about 14%; note: read at 38.3 µM for the half of the compounds with a filed dose
# Shiga inhibitor: Shiga toxin inhibition | Vero cells, Shiga toxin protein synthesis inhibition reporter | inhibition, % at 38.7 µM | hit rate 9.2% among 290,000; in the data active = inhibition mostly above about 28%, no sharp cut-off; inactive = mostly below about 43%
# MARV entry inh: Marburg virus entry inhibition. Marburg virus pseudotyped entry inhibition, cell reporter. hit rate 1.8% among 300,000. Potency, µM (top dose mostly 37.8 µM), actives largely listed as inhibitors; calls by dose curve; tested in HEK293 cells
# Numbers stand for hits; 0 = inactive; ? = inconclusive; - = not tested or not shown; + = active, no number. This is a sample that favours compounds with a hit; in the whole collection about 19% have one here. Unless noted, calls come from the whole dose curve; as a rule, active = well fitted inhibition curve with a large enough effect; inconclusive = small, poorly fitted or top-dose-only effect, or another doubt; inactive = no such curve, though single readings can be large or run the other way.
SMILES,LASV entry inh,Pf growth 48h,Pf growth 96h,CHX counter,Shiga inhibitor,MARV entry inh
O=C(NC(=S)Nc1nc2ccccc2s1)c1cccs1,?,0,0,82.2,74.5,?
CN1CCN(c2ccc(Cl)cc2NC(=O)c2ccc(S(=O)(=O)N(C)C)cc2)CC1,0,-,3.3µM,0,0,?
C=CCc1cc(Cl)ccc1OCCCNC(C)C,?,?,0,0,0,?
O=C(CSc1nnc(C2CCCCC2)o1)N1CCCCC1,?,0,0,31,81,0
Cc1cccc(N(CC(=O)NC(C)(C)C)C(=O)CS(=O)CC(=O)Nc2ccc3c(c2)OCO3)c1 (stereo not drawn),-,0,0,0,0,-
COc1ccc(OC)c(-c2cc(C(=O)N/N=C(\C)c3cccnc3)c3ccccc3n2)c1,0,1.5µM,0,0,0,0
COc1ccc(/C=N/Nc2cc(OC)ncn2)cc1,10µM,0,0,25,97,?
Cc1cc(/C=N/Nc2nc(N3CCOCC3)nc(N3CCOCC3)n2)c(C)n1-c1ccccc1,?,9.3µM,0,0,0,?
Cc1ccc(OCC(=O)N2CC(C)OC(C)C2)c([N+](=O)[O-])n1 (stereo not drawn),0,0,0,0,0,0
Cc1noc(C)c1C(=O)N1CCCC(C(=O)c2ccc(Cl)cc2)C1 (stereo not drawn),?,0,?,0,0,0
COc1ccc(OC)c(CNC(=O)C2CCN(S(=O)(=O)N3CCCCC3)CC2)c1,0,0,0,0,0,-
Cc1nc(N2CCN(C(=O)c3ccco3)CC2)c2c3c(sc2n1)CC(C)CC3 (stereo not drawn),?,?,0,0,0,13µM
Cc1cc(=O)oc(C)c1C(=O)N1CCc2c([nH]c3ccccc23)C1C(C)C (stereo not drawn),-,-,12µM,0,0,-
Cc1cccc(-n2cnc3c(c2=O)c2nc4ccccc4nc2n3Cc2ccco2)c1,0,?,0,0,0,?
O=C(O)C1=CC[C@@H](c2ccc(Cl)cc2)N(S(=O)(=O)c2ccc(Cl)cc2)[C@H]1c1ccccc1,-,0,?,-,-,-
O=C(COCc1cc(-c2ccc3c(c2)OCO3)on1)NCc1ccc(F)cc1,0,-,-,-,-,-
COc1ccc(/C=C/c2nc3ccccc3n2C)cc1,0.112µM,0,0,0,0,?
CCC(=O)NC(=S)Nc1ccc(NC(=O)c2ccco2)cc1,0,?,?,29,59,?
Nc1c2c(nc3sc4c(c13)CCCC4)CCCC2,0,?,0,26,107,?
CCN(CC)S(=O)(=O)c1ccc(C(C)NC(=O)Cc2c[nH]c3ccccc23)cc1 (stereo not drawn),2.59µM,?,?,0,0,0
Cc1ccc(O)c(C)c1,-,0,0,-,-,-
S=C(NN=Cc1ccccn1)N(Cc1ccccn1)Cc1ccccn1,?,-,-,-,-,1.26µM
COc1ccc(/C=C2\CCc3ccccc3C2=O)cc1OC,0,0,0,52.1,139.0,0
COCCCn1c(C)nnc1SCc1ccc(C(C)(C)C)cc1,0,0,0,0,0,0
O=C(/C=C/c1ccncc1)c1ccc2c(c1)OCCO2,?,0,?,20,0,14µM
SMILES,LASV entry inh,Pf growth 48h,Pf growth 96h,CHX counter,Shiga inhibitor,MARV entry inh
COCCCn1c2nc3ccccc3nc2c2c(=O)n(-c3ccccc3OC)cnc21,0,0,0,0,0,0
C=CC[C@]12CCc3sccc3C1N(c1ccc(C(=O)OCC)cc1)C2=O (stereo partly drawn),-,10µM,?,-,-,-
COc1cccc2cc(C(=O)N(C)C3CCN(C)CC3)c(=O)oc12,0,0,0,0,0,0
COc1ccc(-c2cc(C(=O)Oc3ccc(C)cc3)c3ccccc3n2)cc1,0,-,-,-,-,-
O=C(Nc1cccnc1)C1COc2ccccc2O1 (stereo not drawn),0,0,0,0,0,0
CCc1ccc(C(c2c(C)nn(-c3ccccc3)c2N)c2c(C)nn(-c3ccccc3)c2N)cc1,0,8.28µM,?,0,0,?
COCCN(C(=O)CSc1nc2ccccc2c(=O)n1C(C)COC)c1c(N)n(Cc2ccccc2)c(=O)[nH]c1=O (stereo not drawn),0,?,0,0,0,0
O=C(NC1=NCCS1)c1ccc(Cl)c(S(=O)(=O)N2CCCCCC2)c1,0,0,0,18.5,0,0
Cc1nc(CN2CCN(Cc3nc(C(c4ccccc4)c4ccccc4)no3)CC2)cs1,0,?,?,0,0,0
COc1cc(C(=O)Nc2ccc(NC(=O)c3ccccc3Cl)nc2)cc(OC)c1OC,?,9.3µM,0,0,0,?
CCOC(=O)C1=NN(c2ccc(Cl)cc2)C(c2ccccc2)CC1=O (stereo not drawn),0,9.3µM,?,0,0,0
OC1CCN(Cc2cccc3ccccc23)CC1,-,0,0,0,0,-
c1ccc2[nH]c(CCCCc3nc4ccccc4[nH]3)nc2c1,-,?,0,0,0,-
CCCC[n+]1ccc(-c2nc3ccc([N+](=O)[O-])cc3[nH]2)cc1,0,?,?,0,0,0
C/C(=N\Nc1ccc([N+](=O)[O-])cc1)c1ccco1,0,0,0,47,34,?
Oc1ccccc1C1C=C(c2ccc3c(c2)OCO3)NC(c2c(F)cccc2Cl)N1 (stereo not drawn),-,-,-,45.6,97.2,-
Cc1ccc(C2CC(=O)Oc3cc(O)ccc32)cc1 (stereo not drawn),0,0,0,0,0,0
C/C(=N\Nc1ccc(S(=O)(=O)N2CCCCC2)cn1)c1cccc(Br)c1,-,10µM,?,-,-,-
NC1=NC(S)C2N=CN=C2N1 (stereo not drawn),-,?,7.57µM,-,-,-
CC(Sc1cccc[n+]1[O-])C(=O)Nc1ccc(Oc2ccccc2)cc1 (stereo not drawn),0,0,?,0,0,?
O=c1oc2ccc3ccccc3c2cc1-c1nnc(-c2ccccc2)o1,0,0,0,42,0,0
COc1ccc(C(CNC(=O)c2cc3ccccc3cc2OC)N2CCCC2)cc1 (stereo not drawn),?,-,4.15µM,0,0,?
CCC(=O)Nc1cccc(NC(=O)c2ccc3c(c2)OCO3)c1,0,0,0,19,61,0
Oc1ccccc1Nc1nc(NCC2CCCO2)c2ccccc2n1 (stereo not drawn),?,2.3µM,?,0,0,15µM
CS(=O)(=O)Nc1ccc(C(=O)Nc2ccccc2C(=O)NCc2ccco2)cc1,0,?,0,0,0,0
SMILES,LASV entry inh,Pf growth 48h,Pf growth 96h,CHX counter,Shiga inhibitor,MARV entry inh
O=C(c1ccccc1)c1ccc(C(=O)N2CCOCC2)cc1,0,0,0,0,0,0
COc1ccc(/C=C2/N=C3CCCCCN3C2=O)cc1,0,0,0,30,75,0
CCc1ccc(-c2cc(C(=O)Nn3cnnc3)c3ccccc3n2)cc1,1.3µM,-,?,0,0,1.03µM
COc1cc(/C=N/N2CCN(c3ccccc3OC)CC2)ccc1O,0,0,0,26,+,?
O=C(O)c1ccccc1CSc1nnc2c(n1)[nH]c1ccccc12,0,0,0,0,0,0
COc1ccccc1NC(=O)CSc1nnc(NC(=O)C2CC2)s1,0,0,0,0,0,0
CSc1ccc(/C=c2\s/c(=C\C(=O)C(C)(C)C)n(CC(=O)NCCC3=CCCCC3)c2=O)cc1,-,?,?,0,0,-
CCCN(CCC)c1ccc(/C=N/NC(=O)CN2CCOCC2)cc1,0,?,0,0,0,0
CCC1COC(c2cccn2Cc2ccc(Cl)cc2)=N1 (stereo not drawn),0,0,?,0,0,0
O=C(Nc1nnc(-c2ccccc2)s1)c1ccccc1F,-,0,0,73.5,58.9,-
